# Compound activity as filed in PubChem.
# MCF10A rereplic – inducers of DNA re-replication in MCF 10A breast cells; MCF 10A DNA re-replication, Hoechst nuclear intensity, 48 h; Potency, µM (doses to about 46.1 µM), inactives show top-dose activity, positive = re-replication, actives largely listed as activators; 2.9% of 350,000 active; AID 624296; also: potency is read from the fitted curve at half-maximal effect; % of control where 0% means no effect; nearly all actives have a fitted effect of over 50% in size
# ATXN2 expr inh – inhibitors of ATXN2 expression. HEK-293 ATXN2-luciferase reporter, luminescence, 24 h. Potency, µM (highest dose often 57 µM), for inactives: top-dose activity change, negative = inhibition, hits mostly inhibitors. 0.72% of 360,000 active. AID 1745845; also: potency is read from the fitted curve at half-maximal effect; % is scaled to controls: 0 for no effect and ±100 for the full control effect; nearly all actives have a fitted effect of over 55% in size
#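 qHTS (up to 57 uM final) was run with 24 h compound exposure of reporter cells at 37 °C. Each well was multiplexed: SteadyGlo luminescence measured ATXN2-luciferase expression after a fluorogenic Gly-Phe-AFC viability readout (25 uM final).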
# IL1B secr inh – inhibitors of inflammasome signaling (IL-1 beta secretion); activity change, % at 57.5 µM; THP-1 LPS/ATP IL-1B secretion, AlphaLISA, 16 h; hits give low values; 4.7% of 360,000 active; in the data active = activity change below about -50%; inconclusive = mostly about -30% to -49%; also: % is scaled to controls: 0 for no effect and ±100 for the full control effect
#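 THP-1 cells pretreated 1 hr with compounds (up to 57.5 uM final), then stimulated with LPS (250 ng/mL final) plus ATP (1.25 mM final); secreted IL-1B measured by AlphaLISA after 16 hr, decreased signal indicating inhibition.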
# SW480 rerep – inducers of DNA re-replication in SW480 colon cancer cells. SW480 DNA re-replication, Hoechst DNA content imaging, 48 h. Potency, µM (series often up to 46.1 µM), without a hit: top-dose re-replication activation, usual class: activators. 1.8% of 340,000 active; also: potency is read from the fitted curve at half-maximal effect; % of control where 0% means no effect; nearly all actives have a fitted effect of over 55% in size
#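 Quantitative HTS format with DMSO vehicle controls; 48 hr drug incubation at 37 C, then 40 min Hoechst staining and scanning imager measurement at 405 nm excitation.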
# S2 tox – reduces viability in counter-screen for ATXN expression inhibitors; 0.49% of 400,000 active; Potency, µM (top dose mostly 56.7 µM), actives largely listed as cytotoxic; AID 651635; S2 cells (HEK-293 line with an ATXN2-luciferase reporter) viability, CellTiter-Fluor protease fluorescence, 24 h; also: potency is read from the fitted curve at half-maximal effect; nearly all actives have a fitted effect of over 40% in size
# PINK1 expr mod – modulators of PINK1 expression; PINK1 immunofluorescence, high-content cytometry, 24 h; 0.2% of 410,000 active; Potency, µM (doses to about 76.6 µM), for the others: top-dose activation (PINK1 increase), hits mostly activators; AID 624263; active = well fitted activation curve with a large enough effect; inconclusive = small, poorly fitted or top-dose-only effect; cell line not stated here; also: potency is read from the fitted curve at half-maximal effect; % of control where 0% means no effect; nearly all actives have a fitted effect of over 65% in size
#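 Stable cell line, 250 cells/well, 12 h attachment; compounds pinned at 5 concentrations, 24 h; CCCP control. Fixed with nuclear dye, primary antibodies 12 h at 10 degrees C, secondary plus cell stain; laser-scanning cytometer read.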
# * = called active by the depositor; i = inactive; ? = inconclusive; / = not tested or not shown; [ ] = dose if it differs, or a comment. Sampled rows, rich in hits. Any-hit rate of the full collection: about 7.1%. Unless noted, calls follow the shape of the dose curve; as a rule, active = well fitted curve in the direction sought with a large enough effect; inconclusive = small, poorly fitted or top-dose-only effect, or another doubt; inactive = no such curve, though single readings can be large; an effect the other way counts as inactive or inconclusive.
SMILES,MCF10A rereplic,ATXN2 expr inh,IL1B secr inh,SW480 rerep,S2 tox,PINK1 expr mod
O=C(Nc1ccc(OC(F)(F)F)cc1)C(Cc1ccccc1)NS(=O)(=O)c1cccc2nsnc12 (centres undefined),/,-24.8%,/,/,i,5.8%
COc1cc(-c2ccc(C(F)(F)F)cn2)cc2c1OCCN(S(=O)(=O)C[C@]13CC[C@H](CC1=O)C3(C)C)C2,/,/,/,/,i,1.0%
COc1cccc(NC(=O)CSc2nc3ccc(NC(=O)c4cccs4)cc3s2)c1,/,-5.7%,/,/,?,0.7%
C[C@H]1CN([C@@H](C)CO)C(=O)Cc2cc(NC(=O)CCC(F)(F)F)ccc2O[C@H]1CN(C)Cc1ccc(-c2ccccc2)cc1,?,?,-2.0,-5.4%,/,0.3%
O=C(NCc1ccccc1)C1Nc2ccc(OC(F)(F)F)cc2C2C=CCC12 (centres undefined),?,-16.2%,12.9,10.5%,i,10.2%
Cc1cccc(CNC(=O)c2ccc3c(c2)N(C)C(=O)C2CCCCN32)c1 (centres undefined),/,237.0%,/,/,i,-1.0%
CCOC(=O)c1sc(NC(=O)Nc2ccc(Cl)cc2)cc1C,?,?,-102.9*,1.3%,i,?
COc1ccc(OCC(O)CN(C2CCCCC2)C2CCCCC2)cc1 (centres undefined),8.1%,-12.4%,-3.2,2.0%,i,3.7%
CC[C@@H](C)[C@@H]1CN([C@@H](CN2CCC[C@H]2CN2C(N)=NC[C@H]2C(C)C)C(C)C)C(=N)N1CCc1ccc(Cl)c(Cl)c1,-2.5%,-3.5%,-77.7*,-0.5%,i,0.2%
COc1ccc(S(=O)(=O)N2CC(C(=O)O)Oc3ccccc32)cc1 (centres undefined),-1.2%,-18.9%,21.4,-10.1%,i,3.1%
CCc1nnc(NS(=O)(=O)c2ccc(NC(=S)NC(=O)/C=C/c3ccccc3)cc2)s1,3.3%,-0.9%,-6.4,-6.6%,i,4.3%
COc1cccc(/C=C2\SC(=S)N(CC3CCCO3)C2=O)c1 (centres undefined),?,30.1%,-70.7*,1.0%,i,10.7%
CN(C)CCNc1ccc2ncn3c4ccc(O)cc4c(=O)c1c23,?,3.98µM*,-103.9*,?,i,-2.0%
O=C(O)c1cc(N/N=C/c2ccncc2)ccc1Cl,-12.7%,-17.1%,8.4,29.5%,i,-0.9%
CC1(C(=O)N/N=C/c2ccc([N+](=O)[O-])o2)CC1(Br)Br (centres undefined),?,?,-90.1*,4.61µM*,?,?
CCCCCNC(=O)N1CCC(CN(Cc2ccc(Cl)cc2)Cc2ccc([N+](=O)[O-])s2)C1 (centres undefined),/,27.3µM*,/,/,/,/
O=C(CCN1C(=O)/C(=C\c2ccccc2)SC1=S)Nc1ccc(C(=O)O)cc1,6.0%,10.2%,29.9,-3.1%,i,1.8%
Cc1c(C(=O)OCC(O)=C(C#N)c2nc3ccccc3[nH]2)oc2ccc(Br)cc12,?,0.1%,19.4,-4.2%,i,?
O=C1c2[nH]nc(-c3ccccc3O)c2C(c2ccccc2F)N1Cc1ccncc1 (centres undefined),/,-9.8%,/,/,?,4.5%
COc1ccc(/C=C/C(=O)NC(=S)NCCc2ccc(OC)c(OC)c2)cc1,?,?,31.3,10.3µM*,?,?
Nc1ncnc2c1ncn2Cc1c(F)cccc1Cl,/,8.7%,/,/,i,/
CCOc1ccc(C(=O)N2CC(=O)Nc3ccc(F)cc3C2c2ccc(F)cc2)cc1 (centres undefined),/,12.9%,/,/,i,0.0%
COc1ccc(-c2cc(CCCC(=O)NCCc3ccc(OC)cc3OC)no2)cc1,-2.6%,-5.9%,12.5,6.8%,i,11.2µM*
CCN1CCN(S(=O)(=O)c2ccc(Cl)c(C(=O)N(C)C(c3ccccc3)c3ccccc3)c2)CC1,-4.0%,-22.5%,-75.4*,-491.8%,i,2.3%
O=C(c1ccco1)N1CCN(c2nc(C3CC3)nc3c2nnn3Cc2ccccc2Cl)CC1,9.9%,-37.0%,-77.2*,-0.3%,i,0.4%
SMILES,MCF10A rereplic,ATXN2 expr inh,IL1B secr inh,SW480 rerep,S2 tox,PINK1 expr mod
Cc1cnc(SCc2ccccn2)nc1C1CCCN(Cc2ccsc2)C1 (centres undefined),/,/,/,/,i,1.5%
COc1cccc(/C=C/c2nc(S(=O)(=O)c3ccccc3)c(N(C)C)o2)c1,11.6µM*,19.0%,?,?,i,0.6%
CC(C)(C)c1ccc(S(=O)(=O)Nc2ccc(C(O)(C(F)(F)F)C(F)(F)F)cc2)cc1,/,?,-17.4,/,17.8µM*,2.8%
Cc1ccc(O)c(NC(=O)CCSc2nc(-c3ccco3)cc(C(F)(F)F)n2)c1,/,?,/,/,?,23.4%
Clc1ccc(Nc2ccc(NCc3ccccc3)nn2)cc1,?,16.4%,-16.1,16.4µM*,?,?
COCCNC(=O)c1c(N)n(-c2cccc(C)c2)c2nc3ccccc3nc12,18.4µM*,-10.7%,-52.7*,13µM*,/,-0.7%
C/C(=N\NC(=S)Nc1ccc(F)cc1)c1ccc2c(c1)OCCO2,5.8µM*,15.7%,-58.4*,?,i,1.0%
Fc1ccc(N2N=C(c3cccs3)CC2c2ccccc2)cc1 (centres undefined),2.59µM*,5.6%,9.2,5.8µM*,/,?
COc1ccc(-c2nc(SCC(=O)Nc3ccc4c(c3)OCCO4)c(-c3ccc(C)cc3)[nH]2)cc1OC,/,-23.1%,/,/,?,3.3%
COc1ccc(/C=c2/sc3n(c2=O)C(c2ccccc2OC)C2=C(N=3)c3ccccc3CC2)cc1O (centres undefined),18.4µM*,-24.0%,-18.3,5.17µM*,i,0.5%
CCOc1ccc(C(=O)Nc2ccc(Cc3ccncc3)cc2)cc1Br,?,?,-89.5*,16.4µM*,i,7.6%
